# Publication PMC7862700, “An all-to-all approach to the identification of sequence-specific readers for epigenetic DNA modifications on cytosine”
# What was measured:
# Experiment in all cases: DAPPL (digital affinity profiling via proximity ligation, sequencing); 10 mM Tris-HCl pH 7.5, 50 mM NaCl, 1 mM DTT, 4% glycerol, room temperature, 30 min; GST-TFs on glutathione beads, 16-mer random dsDNA library, 0.1% formaldehyde crosslink after washing; high values mean tight binding
# [1] = biological target: HSF1 (Homo sapiens, UniProt Q00613 1-529); settings: protein: recombinant; tags: N-terminal GST; chain copies: 3; dsDNA, one strand shown
# Chain of HSF1 (Q00613 whole entry, the tested form may be a part): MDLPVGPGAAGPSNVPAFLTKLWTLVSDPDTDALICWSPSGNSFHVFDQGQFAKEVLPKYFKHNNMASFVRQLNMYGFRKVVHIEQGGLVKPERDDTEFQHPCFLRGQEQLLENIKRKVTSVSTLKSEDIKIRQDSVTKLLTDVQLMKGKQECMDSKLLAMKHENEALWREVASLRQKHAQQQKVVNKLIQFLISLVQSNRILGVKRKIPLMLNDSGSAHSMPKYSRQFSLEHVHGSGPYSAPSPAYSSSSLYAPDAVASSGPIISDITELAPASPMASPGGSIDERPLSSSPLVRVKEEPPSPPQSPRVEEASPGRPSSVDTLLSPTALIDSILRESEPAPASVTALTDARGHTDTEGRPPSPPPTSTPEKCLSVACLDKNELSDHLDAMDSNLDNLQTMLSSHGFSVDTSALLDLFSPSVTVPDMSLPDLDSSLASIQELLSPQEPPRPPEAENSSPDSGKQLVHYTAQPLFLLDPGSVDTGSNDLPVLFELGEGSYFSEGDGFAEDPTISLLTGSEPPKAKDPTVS
# In short: (§1)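 Binding signal is each hexamer's read frequency for a factor divided by its frequency in the tag-only sample. The factors were GST-fused human transcription factors from yeast, captured on glutathione beads, DNA-barcoded and pooled with that sample. Pools were incubated with 200 nmole of a random double-stranded 16-mer DNA library in Tris/NaCl/DTT/glycerol buffer at room temperature for 30 min, then washed, crosslinked with 0.1% formaldehyde, proximity-ligated with BsaI/T4 ligase (1 h, 37 °C), PCR-amplified and sequenced on an Illumina NextSeq500.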
# [2] = biological target: T1, ELK4 (Homo sapiens, UniProt P28324-2 1-405); settings: protein: recombinant; tags: N-terminal GST; dsDNA, one strand shown
# T1 sequence: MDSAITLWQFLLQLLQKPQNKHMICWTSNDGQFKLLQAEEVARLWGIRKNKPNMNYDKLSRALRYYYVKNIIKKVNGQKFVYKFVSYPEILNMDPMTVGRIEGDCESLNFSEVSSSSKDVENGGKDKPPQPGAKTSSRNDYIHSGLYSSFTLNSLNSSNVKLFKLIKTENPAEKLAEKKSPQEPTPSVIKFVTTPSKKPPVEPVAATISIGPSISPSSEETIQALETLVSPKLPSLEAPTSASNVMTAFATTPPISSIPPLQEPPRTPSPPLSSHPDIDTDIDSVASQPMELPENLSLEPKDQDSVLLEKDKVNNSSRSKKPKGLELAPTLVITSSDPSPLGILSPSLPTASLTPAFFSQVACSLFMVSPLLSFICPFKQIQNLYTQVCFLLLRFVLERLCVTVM
# In short: as §1
# [3] = biological target: T2, ELF3 (Homo sapiens, UniProt P78545 1-371); settings: protein: recombinant; tags: N-terminal GST; dsDNA, one strand shown
# T2 sequence: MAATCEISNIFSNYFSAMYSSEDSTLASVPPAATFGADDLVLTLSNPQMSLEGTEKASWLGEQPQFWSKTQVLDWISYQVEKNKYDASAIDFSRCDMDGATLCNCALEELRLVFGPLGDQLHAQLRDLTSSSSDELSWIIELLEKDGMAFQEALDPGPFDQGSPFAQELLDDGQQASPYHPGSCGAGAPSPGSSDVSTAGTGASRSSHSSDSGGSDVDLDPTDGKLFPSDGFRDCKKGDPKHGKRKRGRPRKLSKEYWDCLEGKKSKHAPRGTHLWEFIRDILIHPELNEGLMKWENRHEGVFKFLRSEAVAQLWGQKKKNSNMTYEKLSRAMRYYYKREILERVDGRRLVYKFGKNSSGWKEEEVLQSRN
# In short: as §1
# [4] = biological target: CRX (Homo sapiens, UniProt O43186 1-299); settings: protein: recombinant; tags: N-terminal GST; dsDNA, one strand shown
# Chain of CRX (O43186 whole entry): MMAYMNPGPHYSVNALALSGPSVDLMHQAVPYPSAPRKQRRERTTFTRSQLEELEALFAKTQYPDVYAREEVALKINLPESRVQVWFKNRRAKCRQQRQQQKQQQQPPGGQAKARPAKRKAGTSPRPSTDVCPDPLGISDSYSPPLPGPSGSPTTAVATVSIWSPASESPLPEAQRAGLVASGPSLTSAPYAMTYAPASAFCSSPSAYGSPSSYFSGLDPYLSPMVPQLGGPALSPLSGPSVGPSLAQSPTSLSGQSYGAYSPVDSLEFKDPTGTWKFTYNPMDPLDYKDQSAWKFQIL
# In short: as §1
# [5] = biological target: T3, ETV7 (Homo sapiens, UniProt Q9Y603 1-341); settings: protein: recombinant; tags: N-terminal GST; dsDNA, one strand shown
# T3 sequence: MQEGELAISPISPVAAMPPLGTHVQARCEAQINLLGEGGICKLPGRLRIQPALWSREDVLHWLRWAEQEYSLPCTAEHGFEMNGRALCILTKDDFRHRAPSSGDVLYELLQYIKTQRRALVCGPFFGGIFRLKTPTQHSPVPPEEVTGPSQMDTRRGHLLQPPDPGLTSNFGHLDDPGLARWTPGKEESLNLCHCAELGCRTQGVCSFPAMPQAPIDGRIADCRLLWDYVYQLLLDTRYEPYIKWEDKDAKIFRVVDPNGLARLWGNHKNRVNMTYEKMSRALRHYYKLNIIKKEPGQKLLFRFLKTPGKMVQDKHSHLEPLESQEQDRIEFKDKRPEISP
# In short: as §1
# [6] = biological target: SPIB (Homo sapiens, UniProt Q01892 1-262); settings: protein: recombinant; tags: N-terminal GST; dsDNA, one strand shown
# Chain of SPIB (Q01892 whole entry): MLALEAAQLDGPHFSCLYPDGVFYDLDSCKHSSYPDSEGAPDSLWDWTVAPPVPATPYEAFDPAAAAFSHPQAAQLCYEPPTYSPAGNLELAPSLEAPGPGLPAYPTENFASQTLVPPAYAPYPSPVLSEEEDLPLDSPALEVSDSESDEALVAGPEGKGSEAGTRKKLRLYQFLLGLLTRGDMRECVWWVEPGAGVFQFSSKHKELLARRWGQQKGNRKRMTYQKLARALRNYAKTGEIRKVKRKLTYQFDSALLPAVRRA
# In short: as §1
# [7] = biological target: T4, ELK3 (Homo sapiens, UniProt P41970 1-407); settings: protein: recombinant; tags: N-terminal GST; dsDNA, one strand shown
# T4 sequence: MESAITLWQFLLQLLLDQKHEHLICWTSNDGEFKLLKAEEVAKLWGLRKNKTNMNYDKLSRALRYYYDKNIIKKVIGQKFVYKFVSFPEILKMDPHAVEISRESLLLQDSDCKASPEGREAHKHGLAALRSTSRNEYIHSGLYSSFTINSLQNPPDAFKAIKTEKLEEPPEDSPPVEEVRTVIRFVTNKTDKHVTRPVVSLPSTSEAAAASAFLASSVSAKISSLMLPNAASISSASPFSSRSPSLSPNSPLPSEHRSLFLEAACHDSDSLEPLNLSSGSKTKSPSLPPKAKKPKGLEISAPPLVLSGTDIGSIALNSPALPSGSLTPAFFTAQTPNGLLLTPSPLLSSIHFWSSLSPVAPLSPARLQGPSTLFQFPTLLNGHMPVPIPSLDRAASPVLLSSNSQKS
# In short: as §1
# [8] = biological target: T5, ETV2 (Homo sapiens, UniProt O00321 1-342); settings: protein: recombinant; tags: N-terminal GST; dsDNA, one strand shown
# T5 sequence: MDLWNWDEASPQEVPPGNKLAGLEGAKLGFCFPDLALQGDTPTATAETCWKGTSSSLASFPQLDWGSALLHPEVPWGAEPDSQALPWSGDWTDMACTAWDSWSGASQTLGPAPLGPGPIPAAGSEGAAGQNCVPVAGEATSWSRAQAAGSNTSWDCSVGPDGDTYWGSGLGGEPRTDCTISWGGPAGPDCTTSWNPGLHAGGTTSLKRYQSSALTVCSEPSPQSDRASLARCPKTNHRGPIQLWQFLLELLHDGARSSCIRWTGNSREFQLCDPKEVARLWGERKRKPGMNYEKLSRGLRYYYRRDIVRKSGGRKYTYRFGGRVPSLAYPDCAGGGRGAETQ
# In short: as §1
# [9] = biological target: T6, ETV3L (Homo sapiens, UniProt Q6ZN32 1-361); settings: protein: recombinant; tags: N-terminal GST; dsDNA, one strand shown
# T6 sequence: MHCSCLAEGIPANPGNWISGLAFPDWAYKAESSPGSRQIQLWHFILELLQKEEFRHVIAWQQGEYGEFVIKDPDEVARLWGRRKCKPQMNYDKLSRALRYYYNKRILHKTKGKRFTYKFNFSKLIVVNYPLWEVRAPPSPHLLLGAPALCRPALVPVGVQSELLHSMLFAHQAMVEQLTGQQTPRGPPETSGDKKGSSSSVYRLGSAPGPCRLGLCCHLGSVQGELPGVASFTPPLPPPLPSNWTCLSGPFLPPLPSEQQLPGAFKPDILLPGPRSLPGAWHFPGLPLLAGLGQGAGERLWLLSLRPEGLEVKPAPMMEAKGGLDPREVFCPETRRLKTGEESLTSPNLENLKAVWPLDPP
# In short: as §1
# [10] = biological target: T7, ETS2 (Homo sapiens, UniProt P15036 1-469); settings: protein: recombinant; tags: N-terminal GST; dsDNA, one strand shown
# T7 sequence: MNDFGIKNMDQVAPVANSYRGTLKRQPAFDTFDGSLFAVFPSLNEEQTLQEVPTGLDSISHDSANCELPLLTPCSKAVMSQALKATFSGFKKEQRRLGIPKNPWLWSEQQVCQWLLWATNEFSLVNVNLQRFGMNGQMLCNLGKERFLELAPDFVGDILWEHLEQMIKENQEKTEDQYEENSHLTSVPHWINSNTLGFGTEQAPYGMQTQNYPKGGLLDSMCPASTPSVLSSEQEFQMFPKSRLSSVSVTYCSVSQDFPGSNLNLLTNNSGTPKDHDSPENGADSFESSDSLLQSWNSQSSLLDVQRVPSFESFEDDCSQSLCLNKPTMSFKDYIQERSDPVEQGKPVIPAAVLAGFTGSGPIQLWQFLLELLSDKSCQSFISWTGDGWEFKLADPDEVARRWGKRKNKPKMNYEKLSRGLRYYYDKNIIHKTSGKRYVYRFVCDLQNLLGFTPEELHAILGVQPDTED
# In short: as §1
# [11] = biological target: ELF4 (Homo sapiens, UniProt Q99607 1-663); settings: protein: recombinant; tags: N-terminal GST; dsDNA, one strand shown
# Chain of ELF4 (Q99607 whole entry): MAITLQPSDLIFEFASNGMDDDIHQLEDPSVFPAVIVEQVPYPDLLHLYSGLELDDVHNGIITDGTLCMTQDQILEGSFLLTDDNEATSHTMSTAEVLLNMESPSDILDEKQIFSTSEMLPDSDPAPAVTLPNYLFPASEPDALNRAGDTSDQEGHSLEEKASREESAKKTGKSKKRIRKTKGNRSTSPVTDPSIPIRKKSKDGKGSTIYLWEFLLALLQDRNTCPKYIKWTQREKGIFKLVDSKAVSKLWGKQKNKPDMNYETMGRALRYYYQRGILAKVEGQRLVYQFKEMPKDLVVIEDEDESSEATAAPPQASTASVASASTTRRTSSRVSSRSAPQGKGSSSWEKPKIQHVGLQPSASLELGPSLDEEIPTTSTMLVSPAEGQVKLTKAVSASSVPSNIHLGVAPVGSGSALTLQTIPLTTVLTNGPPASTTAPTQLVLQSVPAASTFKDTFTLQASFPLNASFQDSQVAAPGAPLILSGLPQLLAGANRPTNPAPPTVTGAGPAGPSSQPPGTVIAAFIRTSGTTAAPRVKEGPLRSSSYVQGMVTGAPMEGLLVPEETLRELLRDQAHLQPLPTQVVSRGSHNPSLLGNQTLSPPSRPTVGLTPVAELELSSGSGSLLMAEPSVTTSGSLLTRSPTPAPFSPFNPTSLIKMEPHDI
# In short: as §1
# [12] = biological target: T8, SPIC (Homo sapiens, UniProt Q8N5J4 1-248); settings: protein: recombinant; tags: N-terminal GST; dsDNA, one strand shown
# T8 sequence: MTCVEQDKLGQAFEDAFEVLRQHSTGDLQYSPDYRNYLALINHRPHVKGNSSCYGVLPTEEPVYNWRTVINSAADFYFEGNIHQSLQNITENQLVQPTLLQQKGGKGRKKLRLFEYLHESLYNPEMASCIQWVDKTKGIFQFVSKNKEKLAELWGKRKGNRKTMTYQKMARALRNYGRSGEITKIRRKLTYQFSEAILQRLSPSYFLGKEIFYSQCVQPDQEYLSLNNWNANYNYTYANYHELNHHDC
# In short: as §1
# [13] = biological target: T9, ERF (Homo sapiens, UniProt P50548 1-548); settings: protein: recombinant; tags: N-terminal GST; dsDNA, one strand shown
# T9 sequence: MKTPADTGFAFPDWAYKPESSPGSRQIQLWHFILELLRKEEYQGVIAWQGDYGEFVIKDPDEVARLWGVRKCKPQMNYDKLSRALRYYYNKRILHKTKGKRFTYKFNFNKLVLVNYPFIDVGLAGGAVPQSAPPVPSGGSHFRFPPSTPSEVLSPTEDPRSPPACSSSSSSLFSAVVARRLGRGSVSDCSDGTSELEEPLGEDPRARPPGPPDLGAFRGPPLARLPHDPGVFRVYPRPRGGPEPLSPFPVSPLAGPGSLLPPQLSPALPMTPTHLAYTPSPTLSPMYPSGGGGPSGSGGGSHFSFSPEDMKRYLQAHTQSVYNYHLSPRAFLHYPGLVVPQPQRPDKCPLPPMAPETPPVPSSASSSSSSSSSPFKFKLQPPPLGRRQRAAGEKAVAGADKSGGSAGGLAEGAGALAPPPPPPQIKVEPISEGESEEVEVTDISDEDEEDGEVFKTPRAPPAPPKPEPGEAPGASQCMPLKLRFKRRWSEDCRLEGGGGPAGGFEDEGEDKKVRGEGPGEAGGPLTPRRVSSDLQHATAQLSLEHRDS
# In short: as §1
# [14] = biological target: ETV6 (Homo sapiens, UniProt P41212 1-452); settings: protein: recombinant; tags: N-terminal GST; dsDNA, one strand shown
# Chain of ETV6 (P41212 whole entry): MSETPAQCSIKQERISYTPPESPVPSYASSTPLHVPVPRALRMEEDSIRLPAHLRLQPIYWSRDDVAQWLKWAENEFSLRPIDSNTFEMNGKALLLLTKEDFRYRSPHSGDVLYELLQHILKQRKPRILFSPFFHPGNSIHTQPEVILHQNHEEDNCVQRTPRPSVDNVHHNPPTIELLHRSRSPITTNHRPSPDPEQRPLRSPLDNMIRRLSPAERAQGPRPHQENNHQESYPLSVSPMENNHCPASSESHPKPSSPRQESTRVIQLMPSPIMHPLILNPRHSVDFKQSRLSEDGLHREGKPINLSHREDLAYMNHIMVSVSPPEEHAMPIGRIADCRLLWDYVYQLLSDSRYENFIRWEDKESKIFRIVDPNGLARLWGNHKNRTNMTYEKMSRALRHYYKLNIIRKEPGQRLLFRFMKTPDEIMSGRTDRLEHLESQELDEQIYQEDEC
# In short: as §1
sequence,measurement,setting,value
AGAAGA,binding signal,[1],"1.68 fold enrichment (6-mer frequency, TF over GST control)"
same,binding signal,[2],"1.05 fold enrichment (6-mer frequency, TF over GST control)"
same,binding signal,[3],"1.03 fold enrichment (6-mer frequency, TF over GST control)"
same,binding signal,[4],"1.14 fold enrichment (6-mer frequency, TF over GST control)"
same,binding signal,[5],"1.01 fold enrichment (6-mer frequency, TF over GST control)"
GCCTGG,binding signal,[6],"1.04 fold enrichment (6-mer frequency, TF over GST control)"
same,binding signal,[7],"1.01 fold enrichment (6-mer frequency, TF over GST control)"
same,binding signal,[1],"1.05 fold enrichment (6-mer frequency, TF over GST control)"
same,binding signal,[2],"1.08 fold enrichment (6-mer frequency, TF over GST control)"
same,binding signal,[8],"1.19 fold enrichment (6-mer frequency, TF over GST control)"
same,binding signal,[9],"1 fold enrichment (6-mer frequency, TF over GST control)"
same,binding signal,[10],"1.02 fold enrichment (6-mer frequency, TF over GST control)"
TCAGAA,binding signal,[1],"1.26 fold enrichment (6-mer frequency, TF over GST control)"
same,binding signal,[11],"1 fold enrichment (6-mer frequency, TF over GST control)"
same,binding signal,[4],"1.12 fold enrichment (6-mer frequency, TF over GST control)"
TTGAGA,binding signal,[1],"1.06 fold enrichment (6-mer frequency, TF over GST control)"
same,binding signal,[12],"1.02 fold enrichment (6-mer frequency, TF over GST control)"
same,binding signal,[4],"1.02 fold enrichment (6-mer frequency, TF over GST control)"
ACGAAG,binding signal,[1],"1.06 fold enrichment (6-mer frequency, TF over GST control)"
same,binding signal,[11],"1.01 fold enrichment (6-mer frequency, TF over GST control)"
same,binding signal,[13],"1.02 fold enrichment (6-mer frequency, TF over GST control)"
same,binding signal,[9],"1 fold enrichment (6-mer frequency, TF over GST control)"
same,binding signal,[5],"1.07 fold enrichment (6-mer frequency, TF over GST control)"
GATAAA,binding signal,[6],"1.04 fold enrichment (6-mer frequency, TF over GST control)"
same,binding signal,[1],"1.21 fold enrichment (6-mer frequency, TF over GST control)"
same,binding signal,[11],"1.01 fold enrichment (6-mer frequency, TF over GST control)"
same,binding signal,[2],"1.02 fold enrichment (6-mer frequency, TF over GST control)"
same,binding signal,[8],"1.12 fold enrichment (6-mer frequency, TF over GST control)"
same,binding signal,[4],"1.55 fold enrichment (6-mer frequency, TF over GST control)"
same,binding signal,[14],"1 fold enrichment (6-mer frequency, TF over GST control)"
CCAGCA,binding signal,[7],"1 fold enrichment (6-mer frequency, TF over GST control)"
same,binding signal,[1],"1.21 fold enrichment (6-mer frequency, TF over GST control)"
same,binding signal,[12],"1.1 fold enrichment (6-mer frequency, TF over GST control)"
same,binding signal,[3],"1.06 fold enrichment (6-mer frequency, TF over GST control)"
